Compound activity (PubChem BioAssay)
PNC inhibitor: perinucleolar compartment assembly inhibition. PC3M PTB-GFP, PNC prevalence imaging, 16 h; stronger effect = lower value. activity change (PNC), negative = inhibition, % at 10 µM. hit rate 3.1% among 140,000. AID 2417;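 active = readout at or below -70, meaning at least 70% loss of cells showing the perinucleolar compartment, a nuclear body marking cancer cells; inconclusive = readout between -30 and a set limit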
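Read-out is percentage of cells bearing a perinucleolar compartment, from automated 20x imaging of fixed, Hoechst-stained PC3M PTB-GFP cells. Cells were seeded 4 h, then exposed 16 h to compound (23 nl of library stock) in duplicate plates.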
IMPase inh: cell-permeable inhibitors of inositol monophosphatase (IMPase); P97697; CHO-M1 cells, IP1 accumulation, HTRF TR-FRET ratio; inhibition (IP1 accumulation), % at 46.1 µM; 120,000 tested, under 10 active; active = well fitted curve in the direction sought with a large enough effect in the signal ratio, not every such curve was filed as active; inconclusive = small, poorly fitted or top-dose-only effect, or a change in a side signal; inactive = no such curve, though single readings can be large or run the other way; the % refers to the signal ratio;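 note: cells stimulated with carbachol in lithium chloride buffer; higher means more IMPase inhibition seen as more IP1 and lower FRET ratio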
Target sequence (P97697 whole entry, looked up): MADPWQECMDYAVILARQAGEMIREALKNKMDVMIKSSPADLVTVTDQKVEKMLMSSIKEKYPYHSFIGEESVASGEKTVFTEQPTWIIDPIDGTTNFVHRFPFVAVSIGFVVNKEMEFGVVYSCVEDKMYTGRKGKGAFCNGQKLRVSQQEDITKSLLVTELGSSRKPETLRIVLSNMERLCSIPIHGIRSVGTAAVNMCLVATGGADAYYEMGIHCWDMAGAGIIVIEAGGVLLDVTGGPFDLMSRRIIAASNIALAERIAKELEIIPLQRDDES
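Seeded CHO-M1 cells were dosed with compound at up to 46 uM, stimulated with carbachol for 30 min, then lysed in IP-One detection reagents. Higher IP1 lowers the TR-FRET signal.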
ALDH1A1 inh: blocks purified human ALDH1A1 activity; P00352; Purified ALDH1A1, NADH fluorescence, propionaldehyde substrate; Potency, µM (top dose mostly 75.3 µM), usual class: inhibitors; hit rate 7.3% among 220,000
Luc counter: counter-screen: inhibitors of Kinase-Glo firefly luciferase; hit rate 0.28% among 200,000; Potency, µM (doses to about 38.3 µM), hits mostly inhibitors; Kinase-Glo luciferase, ATP luminescence, 8 min; Q27757; active = well fitted inhibition curve with a large enough effect; inconclusive = small, poorly fitted or top-dose-only effect; note: nearly all actives have a fitted effect of over 60% in size
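Recombinant Kinase-Glo luciferase, 10 uM ATP (linear range), luciferin; imidazole pH 7.2 / KCl / MgCl2 / Tween / BSA buffer; 8 min RT; luminescence.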
HPGD inh: inhibitors of human 15-hydroxyprostaglandin dehydrogenase (HPGD); purified HPGD, NADH fluorescence kinetic, PGE2 substrate; Potency, µM, usual class: inhibitors; hit rate 4.3% among 150,000
Target sequence (P15428 whole entry, looked up): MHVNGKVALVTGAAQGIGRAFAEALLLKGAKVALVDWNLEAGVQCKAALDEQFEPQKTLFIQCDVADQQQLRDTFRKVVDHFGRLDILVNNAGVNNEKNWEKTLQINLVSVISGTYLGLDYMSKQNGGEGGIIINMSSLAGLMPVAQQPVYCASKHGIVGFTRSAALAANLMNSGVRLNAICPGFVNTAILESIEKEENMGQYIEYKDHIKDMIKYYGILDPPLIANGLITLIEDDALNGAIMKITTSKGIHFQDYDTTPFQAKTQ
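NADH formation kinetics: reaction with 30 uM PGE2 and 1 mM NAD+ (final), 20 nM enzyme, Tris-HCl pH 8 with Tween 20, after 15 min compound preincubation at room temperature. Fluorescence change, last versus first of five reads.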
Lamin A splicing: modulators of lamin A splicing; HeLa LMNA splicing GFP/RFP minigene ratio, 48 h; Potency, µM (titrated, usually from 46.1 µM), usual class: inhibitors; hit rate 0.01% among 200,000; AID 1487; active = well fitted inhibition curve with a large enough effect in the signal ratio, with a control signal flat, not every such curve was filed as active; inconclusive = small, poorly fitted or top-dose-only effect, or effect the other way, or a change in a side signal; the % refers to the signal ratio
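Read-out is the ratio of GFP to DsRed2 object intensity, acquired by 488 nm laser-scanning cytometry on HeLa lamin A-EGFP minigene reporter cells. Compound incubation 48 hrs at 37 °C in Opti-MEM with 2% FBS; DMSO 0.5% final.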
Numbers stand for hits; i = inactive; ? = inconclusive; nt = not tested or not shown; [ ] = remark or other dose. The list is not random: actives were taken first. Their share in the collection is about 10%. Unless noted, calls come from the whole dose curve; as a rule, active = well fitted inhibition curve with a large enough effect (not every such curve was filed as active); inconclusive = small, poorly fitted or top-dose-only effect, or another doubt; inactive = no such curve, though single readings can be large or run the other way.

SMILES	PNC inhibitor	IMPase inh	ALDH1A1 inh	Luc counter	HPGD inh	Lamin A splicing
CC(C)=C1C(=O)C(c2ccccc2)=C2CN3C(=O)N(CCc4ccccc4)C(=O)[C@]3(C)[C@H]21	nt	nt	i	i	i	nt
CCOC(=O)c1ccc(-n2c(N)c(C(=O)OC)c3nc4ccccc4nc32)cc1	nt	nt	nt	nt	nt	i
C=CCOC(=O)N[C@H](C[N+](=O)[O-])c1ccccc1	nt	nt	i	i	i	nt
CCOC(=O)C1CCCN(C(=O)c2nn(-c3ccc(C)cc3)c(=O)n(C)c2=O)C1 (stereo not given)	nt	nt	nt	nt	nt	i
COc1cc(C(=O)/C=C/Nc2ccc(NC(C)=O)cc2)cc(OC)c1OC	-95	nt	i	i	28µM	?
CCOCCCN(Cc1ccco1)C(=O)c1cc2c(=O)[nH]c3ccc(C)cc3c2s1	-85.0	i	?	i	i	?
Cc1ccc(NNC(=O)c2c(C)noc2C)cc1Cl	nt	nt	28µM	nt	nt	?
O=S(=O)(Nc1cccc(-c2ccc(N3CCOCC3)nn2)c1)c1ccc(F)c(C(F)(F)F)c1	nt	nt	nt	nt	nt	i
COCC(=O)NCCSc1c(C)[nH]c2ccccc12	?	i	i	i	?	i
COc1cc2c(cc1OC)-c1cc(N3CCCc4ccccc43)nc(=O)n1CC2	i	i	11µM	i	i	i
O=C(Nc1ccc(Cl)cc1)OCCn1nnnc1C(c1ccccc1)N1CCOCC1 (stereo not given)	i	i	i	i	i	i
COc1cccc(C(=O)Nn2c(C)nnc2-n2nc(C)cc2C)c1	-100.0	i	i	i	i	i
O=S(=O)(c1cccc(S(=O)(=O)N2CCCC2)c1)c1cccc(S(=O)(=O)N2CCCC2)c1	?	i	?	i	i	i
O=c1[nH]c(NCCCO)nc2c1C1(CCCC1)Cc1ccccc1-2	i	?	?	i	?	i
Cc1nc(N2CCOCC2)c2nc(-c3ccccc3)n(CCN3CCOCC3)c2n1	nt	nt	?	i	?	nt
CC(=O)C1=C(C)NC(SCC(=O)c2ccc(C)cc2)=C(C#N)C1c1ccco1 (stereo not given)	i	i	10µM	i	28µM	i
CCn1c(SCC(=O)N/N=C/C=C/c2ccco2)nnc1-c1ccccc1	?	nt	18µM	i	i	?
CS(=O)(=O)N1CCN(c2ccccc2NC(=O)c2cccs2)CC1	i	i	10µM	i	i	i
CCOC(=O)c1nn(-c2ccccc2)c(=O)c2c(N)scc12	i	i	?	i	i	i
C[C@@H]1c2ccccc2Cn2cc3c(c21)C(=O)c1cccc(OP(=O)(O)OCc2ccccc2)c1C3=O	nt	nt	i[13.5 µM]	i[7.66 µM]	i	nt
N#Cc1ccccc1NC(=O)CSc1ncn[nH]1	nt	i	nt	nt	nt	nt
c1cc2c(cc1-c1csc(NNC3=NCCCCC3)n1)OCCO2	nt	nt	20µM	i	nt	i
Cc1ccc(NC(=O)Cn2cnc3c(oc4ccccc43)c2=O)cc1Cl	nt	nt	nt	nt	nt	i
Cn1c(=O)c(C(=O)CCl)c(N)n(Cc2ccccc2)c1=O	i	nt	7.1µM	i	i	?
Cc1cc(C)c2c(c1)N[C@H](c1cccs1)[C@@H]1CCO[C@H]21	nt	nt	i	nt	nt	nt
SMILES	PNC inhibitor	IMPase inh	ALDH1A1 inh	Luc counter	HPGD inh	Lamin A splicing
CCOC(=O)N1CCN(C(=O)c2ccc3c(=O)n(Cc4ccc(Cl)cc4)c(=S)[nH]c3c2)CC1	i	i	10µM	i	i	?
CCN(CC)C(=O)Cn1c(=O)n(CCCCCC(=O)Nc2ccccc2)c(=O)c2sccc21	-113.0	nt	i	i	i	i
O=C(c1nsc(Cl)c1Cl)N1CCCCC1	i	i	i	i	2.51µM	?
O=C(CCCc1nc2ccccc2s1)NCc1ccccc1	i	nt	i	i	14.1µM	i
Cc1nc(C)c(-c2ccc(SCC(=O)Nc3cccc(C)c3C)nn2)s1	nt	nt	nt	nt	nt	i
CN(C)CCCNc1ncnc2scc(-c3ccccc3)c12	nt	nt	18µM	i	nt	nt
Cc1cc(C)c(NC(=O)Cn2nc3c(cc2=O)CCCC3)c(C)c1	nt	nt	nt	nt	nt	i
c1ccc(CCN2CCN(c3ncnc4c3cnn4-c3ccccc3)CC2)cc1	i	i	28.2µM	i	i	?
O=C(C1=C[C@H](c2ccccc2)C[C@H](OCc2ccc(CO)cc2)O1)N1CCN(Cc2ccccc2)CC1	nt	nt	14µM	nt	nt	nt
